Experimental data: PubChem BioAssay (NCATS)
Inconclusive results are not listed. Values without a mark were called inactive. Active and inactive are the calls of the source. The call rests on the fitted dose curve; in most records, active means well fitted inhibition curve with a large enough effect; inconclusive means small, poorly fitted or top-dose-only effect; inactive means flat fitted curve, though single readings scatter. Non-standard residues stand in square brackets, D forms with d. Residues, ends and D or L forms follow the SMILES beside them. *: point of attachment. Nva = CCC[C@H](N)C(=O)O; Cbz = O=C(OCc1ccccc1)*

What was measured:
Assay in all cases: Cytotoxic Profiling of Annotated Libraries Using Quantitative High-Throughput Screening (AID 1296008); further: nearly all actives have a fitted effect of over 60% in size
Details in all cases: Five cell lines viability, CellTiter-Glo ATP luminescence, 48-72 h; max response: hits give low values
CRL-7250 = normal cell line; test system: CRL-7250
Summary of the method: (§1)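 Cytotoxicity was measured as CellTiter-Glo ATP luminescence, read after 10 min at room temperature. Compound treatment of the cells lasted 48 or 72 hr at 37 degrees Celsius in a qHTS format.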

HEK293 = test system: HEK293
Summary of the method: as §1

HaCat = test system: HaCat
Summary of the method: as §1

KB-3-1 = test system: KB-3-1
Summary of the method: as §1

NIH3T3 = test system: NIH3T3
Summary of the method: as §1
On the % scale 0 is the no-effect control and ±100 the full control effect; potency means the concentration at half of the fitted maximal effect.

## C=C(C)[C@@H]1CC[C@]2(C)CC[C@]3(C)[C@H](CC[C@@H]4[C@@]5(C)CC[C@H](O)C(C)(C)[C@H]5CC[C@]43C)[C@@H]12
CRL-7250
  max response: -9.28%
HEK293
  outcome: inactive
HaCat
  outcome: inactive
KB-3-1
  max response: 8.9%
NIH3T3
  outcome: inactive

## CCC(C=C[C@@H]1OC(=O)C=C[C@H]1C)=C[C@H](C)CC=CC(C)=C[C@@H](C)C(=O)[C@@H](C)[C@H](O)[C@@H](C)CC(C)=CC(=O)O
CRL-7250
  Potency: 0.0553 µM (active)
HEK293
  Potency: 0.0175 µM (active)
HaCat
  Potency: 0.11 µM (active)
NIH3T3
  Potency: 0.124 µM (active)

## CCC[C@@H](C=O)NC(=O)[C@H](CC(C)C)NC(=O)[C@H](CC(C)C)NC(=O)OCc1ccccc1 (Cbz-Leu-Leu-[Nva]-aldehyde)
CRL-7250
  Potency: 4.18 µM (active)
HEK293
  Potency: 3.72 µM (active)
HaCat
  Potency: 9.35 µM (active)
KB-3-1
  Potency: 2.96 µM (active)
NIH3T3
  Potency: 14.8 µM (active)

## CC(C)N1[N]C(=C2C=c3cc(O)ccc3=N2)c2c(N)ncnc21
CRL-7250
  Potency: 0.0418 µM (active)
HEK293
  Potency: 0.469 µM (active)
HaCat
  Potency: 11.8 µM (active)
KB-3-1
  Potency: 1.18 µM (active)
NIH3T3
  Potency: 0.526 µM (active)

## CON=C(C(=O)N[C@@H]1C(=O)N2C(C(=O)O)=C(CSC(=O)c3ccco3)CS[C@H]12)c1csc(N)n1
CRL-7250
  max response: 4.77%
HEK293
  outcome: inactive
HaCat
  max response: 1.07%
KB-3-1
  outcome: inactive
NIH3T3
  max response: -6.35%

## CC1(C)O[C@@H]2C[C@H]3[C@@H]4CCC5=CC(=O)C=C[C@]5(C)[C@@H]4[C@@H](O)C[C@]3(C)[C@]2(C(=O)CO)O1
CRL-7250
  max response: -21.1%
HEK293
  outcome: inactive
HaCat
  outcome: inactive
KB-3-1
  outcome: inactive
NIH3T3
  max response: -5.4%

## C[C@H](NC(=O)C(C#N)=Cc1cccc(Br)n1)c1ccccc1
CRL-7250
  Potency: 5.26 µM (active)
HEK293
  Potency: 4.18 µM (active)
HaCat
  Potency: 10.5 µM (active)
KB-3-1
  Potency: 4.69 µM (active)
NIH3T3
  Potency: 9.35 µM (active)

## CC(=O)N[C@@H]1[C@H](O[C@@H]2c3ccc(c(Cl)c3)Oc3cc4cc(c3O[C@H]3O[C@H](CO)[C@@H](O)[C@H](O)[C@H]3NC(=O)CCCCCCCC(C)C)Oc3ccc(cc3Cl)C[C@H]3NC(=O)[C@H](N)c5ccc(O)c(c5)Oc5cc(O)cc(c5)[C@H](NC3=O)C(=O)N[C@H]4C(=O)N[C@H]3C(=O)N[C@@H]2C(=O)N[C@@H](C(=O)O)c2cc(O)cc(O[C@H]4O[C@H](CO)[C@@H](O)[C@H](O)[C@H]4O)c2-c2cc3ccc2O)O[C@H](CO)[C@@H](O)[C@@H]1O
CRL-7250
  outcome: inactive
HEK293
  outcome: inactive
HaCat
  max response: 2.16%
KB-3-1
  outcome: inactive
NIH3T3
  max response: 4.41%

## O=C1NC(=O)[C@@H](c2cn3c4c(cccc24)CCC3)[C@H]1c1c[nH]c2ccccc12
CRL-7250
  Potency: 13.2 µM (active)
HEK293
  Potency: 0.662 µM (active)
HaCat
  outcome: inactive
KB-3-1
  Potency: 0.833 µM (active)
NIH3T3
  Potency: 2.09 µM (active)

## CON=C(C(=O)N[C@@H]1C(=O)N2C(C(=O)O)=C(Cn3ccc(=N)n3CCO)CS[C@H]12)c1csc(N)n1
CRL-7250
  max response: -8.38%
HEK293
  max response: -24.1%
HaCat
  max response: 4.51%
KB-3-1
  outcome: inactive
NIH3T3
  max response: 1.39%

## CC(C)N(CC[C@H](c1ccccc1)c1cc(CO)ccc1O)C(C)C
CRL-7250
  outcome: inactive
HEK293
  max response: 0.962%
HaCat
  max response: -1.81%
KB-3-1
  outcome: inactive
NIH3T3
  outcome: inactive

## Nc1nc(=O)n([C@H]2CSC(CO)O2)cc1F (stereo partly drawn)
CRL-7250
  max response: -8.43%
HEK293
  outcome: inactive
HaCat
  outcome: inactive
KB-3-1
  max response: 9.64%
NIH3T3
  outcome: inactive

## COc1cc(N2CCC(C(N)=O)CC2)ccc1Nc1nc(N)c(Cl)c(Nc2ccccc2S(=O)(=O)C(C)C)n1
CRL-7250
  outcome: inactive
HEK293
  Potency: 1.48 µM (active)
HaCat
  max response: -18.3%
KB-3-1
  max response: 2.09%
NIH3T3
  Potency: 3.72 µM (active)

## O=C(C=CC#Cc1cccc(NS(=O)(=O)c2ccccc2)c1)NO
CRL-7250
  Potency: 13.2 µM (active)
HEK293
  Potency: 8.33 µM (active)
HaCat
  Potency: 11.8 µM (active)
KB-3-1
  Potency: 5.26 µM (active)
NIH3T3
  Potency: 10.5 µM (active)

## O=C(O)C(=O)Nc1cccc(C2=NN=N[N]2)c1
CRL-7250
  outcome: inactive
HEK293
  max response: -1.4%
HaCat
  max response: -4.6%
KB-3-1
  max response: 7.57%
NIH3T3
  max response: -1.86%

## C=CC(=O)Nc1cccc(Nc2nc(NC3CCC(N(C)C)CC3)nc3c2ncn3C(C)C)c1 (stereo not drawn)
CRL-7250
  Potency: 0.59 µM (active)
HEK293
  Potency: 1.32 µM (active)
HaCat
  Potency: 7.43 µM (active)
NIH3T3
  Potency: 14.8 µM (active)

## CCOC(=O)N1CCN([N+]([O-])=NOc2ccc([N+](=O)[O-])cc2[N+](=O)[O-])CC1
CRL-7250
  max response: -5.72%
HEK293
  Potency: 3.72 µM (active)
HaCat
  max response: 3.57%
KB-3-1
  outcome: inactive
NIH3T3
  Potency: 9.35 µM (active)
